# In PubChem BioAssay AID504715 (Sanford-Burnham Center for Chemical Genomics, 2011):
# This is one part of the list. Values without a mark were called inactive.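 How the source made its calls: active means compounds giving 40% or more inhibition at 20 µM in any one of the three replicates; inactive means the rest.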
# Molecular target: Uracil-DNA glycosylase (Escherichia coli (strain K12)) (UniProt P12295)
# Test: uracil-DNA glycosylase inhibition, oligo cleavage readout – biochemical, single concentration, fluorescence, FAM/TAMRA oligo, counter-screen for APOBEC3G inhibitor project, confirmation (AID 504715);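 further: plate controls were DMSO wells with UDG and oligo for no effect and DMSO wells lacking both for full effect; inhibitors lower the FAM signal released by uracil excision and alkaline cleavage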
# Conditions: UDG counterscreen, at 20 µM, hits give high values
# Sequence of Uracil-DNA glycosylase (Escherichia coli (strain K12)) (P12295 whole entry, looked up): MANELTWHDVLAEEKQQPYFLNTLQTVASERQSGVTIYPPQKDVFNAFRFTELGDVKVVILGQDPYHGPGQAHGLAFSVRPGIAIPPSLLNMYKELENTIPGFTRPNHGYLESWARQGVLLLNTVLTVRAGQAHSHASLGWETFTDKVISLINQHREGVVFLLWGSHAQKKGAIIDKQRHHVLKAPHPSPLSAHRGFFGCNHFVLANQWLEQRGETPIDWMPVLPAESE
compound,measurement,value
COC(=O)N(c1ccc(OC)cc1)P1(=S)OCCC(C)O1 (stereo unspecified),inhibition,-3.68%
